# Hits are enriched below; roughly 3% of the tested compounds scored in any of these assays.
# FBA Mtb inh: Mtb FBA enzyme inhibitors, primary screen, biochemical, fluorescence, strain H37Rv. purified M. tuberculosis FBA, fluorescence read-out. actives 2.3% (n = 360,000). Fructose-bisphosphate aldolase (Mycobacterium tuberculosis (strain ATCC 25618 / H37Rv)), …. inhibition, % at 1 µM
# Target sequence (P9WQA3 whole entry, looked up): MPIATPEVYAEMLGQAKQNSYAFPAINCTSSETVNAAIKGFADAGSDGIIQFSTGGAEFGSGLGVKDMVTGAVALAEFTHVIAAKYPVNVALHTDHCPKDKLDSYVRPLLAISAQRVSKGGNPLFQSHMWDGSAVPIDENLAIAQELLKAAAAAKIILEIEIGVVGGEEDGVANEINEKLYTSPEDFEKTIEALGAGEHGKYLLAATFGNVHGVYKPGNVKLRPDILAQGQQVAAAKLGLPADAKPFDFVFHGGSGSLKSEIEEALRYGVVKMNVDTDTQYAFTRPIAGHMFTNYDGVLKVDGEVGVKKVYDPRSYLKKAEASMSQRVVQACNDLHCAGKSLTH
# Vc quorum ag: inducers of Vibrio cholerae quorum light production without autoinducers, primary screen, BH1578 luxS cqsA deficient, single point; V. cholerae BH1578 lux reporter, luminescence, 6 h; actives 0.16% (n = 350,000); activation, % at 18.7 µM; AID 588436, 2011; in the data active means activation mostly above about 9.7%, no sharp cut-off
# BioA inh: M. tuberculosis BioA enzyme inhibitors, primary screen, biochemical, plate reader, single point, HTS; 7,8-diaminopelargonic acid synthase BioA (Mycobacterium tuberculosis); purified M. tuberculosis BioA enzyme; inhibition, % at 9.99 µM; actives 0.096% (n = 360,000); AID 602481, 2012; in the data active means inhibition above about 40%
# GDH-TPI counter-1: GDH-TPI coupling enzyme inhibitors, primary screen, artefact control for M. tuberculosis FBA inhibitor project, biochemical, absorbance, full deck. actives 1.2% (n = 360,000). GDH-TPI coupled enzyme counterscreen, NADH absorbance. inhibition, % at 4.8 µM; in the data active means inhibition above about 30%
# Mtb FBA inh conf: M. tuberculosis aldolase blockers, biochemical, fluorescence, strain H37Rv, confirmation; shares compounds with FBA Mtb inh; purified M. tuberculosis FBA, fluorescence read-out; inhibition, % at 1 µM; actives 78% (n = 5,600); AID 651616, 2012
# GDH-TPI counter-2: GDH-TPI coupling enzyme inhibitors, artefact control for M. tuberculosis FBA inhibitor project, biochemical, fluorescence, high throughput | AID 652141, 2013 | inhibition, % at 1 µM | shares compounds with FBA Mtb inh | GDH-TPI coupled enzyme counterscreen | actives 81% (n = 5,600); in the data active means inhibition above about 10%
# GDH-TPI dose: GDH-TPI coupling enzyme inhibitors, dose response, artefact control for M. tuberculosis FBA inhibitor project, biochemical, fluorescence, IC50. shares compounds with FBA Mtb inh. GDH-TPI coupled enzyme assay, artifact counterscreen. IC50, µM. actives 79% (n = 170). AID 652145, 2013; call rule not given here
# Hits are given with their value; – = inactive; · = not tested or not shown; + = active, no number. Unless noted, no stated cut-off is given here; in the data, active means inhibition above about 27%; inactive means the rest.
SMILES,FBA Mtb inh,Vc quorum ag,BioA inh,GDH-TPI counter-1,Mtb FBA inh conf,GDH-TPI counter-2,others
COC(=O)c1sc2nc(C)cc(C)c2c1N,38,–,–,–,–,–,
C[C@H](CO)N1C[C@H](C)[C@@H](CN(C)C(=O)Cc2ccccc2)OCCCC[C@H](C)Oc2ccc(NC(=O)Nc3ccc(F)cc3)cc2C1=O,·,·,–,·,·,·,
CC[C@@H](C)[C@H](NC(=O)Cc1c(C)c2c(cc(C)c3c(C)c(C)oc32)oc1=O)C(=O)O,–,–,–,–,·,·,
CO[C@@H]1CN(C)C(=O)c2cc(NC(C)=O)ccc2OC[C@H](C)N(Cc2ccccc2F)C[C@H]1C,·,·,–,·,·,·,
O=C(C[C@@H]1CC[C@H]2[C@@H](COC[C@H](O)CN2CCc2ccccc2)O1)NCc1ccccc1,·,·,–,·,·,·,
COC(=O)[C@H](CCSC)NC(=O)c1cc2c(cn1)[nH]c1ccccc12,–,–,–,–,·,·,
Cc1noc(C)c1S(=O)(=O)N(C)C[C@@H]1OCCCC[C@H](C)Oc2ccc(NS(=O)(=O)c3cn(C)cn3)cc2C(=O)N([C@H](C)CO)C[C@@H]1C,·,·,–,·,·,·,
COc1ccccc1C(=O)Nc1cccc(NC(=O)c2ccccc2OC)n1,–,–,–,–,·,·,
N#Cc1ccc(OCC(=O)NNC(=O)C2CCCCC2)cc1,29.9,–,–,–,–,–,
CC1CCN(CC(CS(=O)(=O)c2ccc([N+](=O)[O-])cc2)N2CCC(C)CC2)CC1 (stereo unspecified),55,–,–,–,74,60,
CCc1cc(=O)oc2cc(C)cc(OCC(=O)NCCCn3ccnc3)c12,61,–,–,–,+,+,
Fc1ccc2[nH]c3c(N4CCc5ccccc5C4)ncnc3c2c1,–,–,–,–,·,·,
CCOC(=O)C1CCN(C(=O)c2cn(CCOC)c(=O)c3c2c2ccccc2n3C)CC1,46,–,–,–,84,68,
Cc1oc(C)c(C(=O)Nc2ccc(CC(=O)O)cc2)c1C(=O)Nc1ccc(CC(=O)O)cc1,48,–,–,–,–,–,GDH-TPI dose=–
CCCNC(=O)N1C[C@H]2[C@@H](c3ccccc31)[C@H](CO)N2Cc1ccc(OC)cc1,·,·,–,·,·,·,
O=C(Nc1ncn[nH]1)c1ccccc1O,56,–,–,–,+,+,
COc1ccc(-c2cnc3c(c2)C(=O)N([C@@H](C)CO)C[C@H](C)[C@H](CN(C)C(=O)Cc2ccccn2)O3)cc1,·,·,–,·,·,·,
CCN(CC)c1ccc2c(C)c(-c3ccc(N)cc3)c(=O)oc2c1,–,–,–,–,·,·,
COc1ccc(C2=NN(S(=O)(=O)c3ccccc3)C(c3ccccc3)C2)cc1 (stereo unspecified),–,–,–,–,·,·,
CCOC(=O)C1=C(N)N(c2ccccc2)C(=O)C1,–,–,–,–,·,·,
Cc1c(-c2ccccc2)n(O)c(-c2ccc(N(C)C)cc2)[n+]1[O-],57,–,–,–,126,109,
Cc1cc(N2CCC(N(C)C3CCCC3)CC2)nc2cc(O)ccc12,28,–,–,–,91,73,
O=C(C[C@@H]1CC[C@H]2[C@@H](COC[C@@H](O)CN2Cc2ccc3c(c2)OCO3)O1)N1CCOCC1,·,·,–,·,·,·,
COc1ccc2nc(NCCCNC(=O)c3cc(OC)c(OC)c(OC)c3)c(C#N)cc2c1,32,–,–,–,–,–,GDH-TPI dose=4.4
N#Cc1cc(-c2ccccc2)oc1/N=C/c1ccccc1O,59,–,–,–,45,29,
SMILES,FBA Mtb inh,Vc quorum ag,BioA inh,GDH-TPI counter-1,Mtb FBA inh conf,GDH-TPI counter-2,others
CCCn1c(N)c(N(CCOC)C(=O)COC(=O)c2ccccc2NCCO)c(=O)[nH]c1=O,90.5,–,–,–,122.3,102.5,
COCC(=O)N(C)C[C@@H]1Oc2ncc(-c3ccccc3F)cc2C(=O)N([C@H](C)CO)C[C@@H]1C,·,·,–,·,·,·,
Cc1noc(C)c1NC(=O)N(C)C[C@H]1Oc2c(NS(=O)(=O)c3ccccc3)cccc2C(=O)N([C@@H](C)CO)C[C@@H]1C,·,·,–,·,·,·,
CCc1ccc2oc(-c3ccc(NC(C)=O)cc3)nc2c1,69,–,–,–,181,126,
COc1ccc(-c2cc(C(F)(F)F)n3nc(C(=O)NCCCn4ccnc4)cc3n2)cc1,48.2,–,–,–,–,–,
N#Cc1ccc(/C=C\c2nccc3c2[nH]c2ccccc23)cc1,54,–,·,–,54,45,
Cc1cc(OC(C)C(=O)NCCCn2ccnc2)c2c(C)c(C)c(=O)oc2c1 (stereo unspecified),79,–,–,–,134,99,
CCOc1ccc2[nH]c(=O)c(CN(Cc3ccco3)C(CC)c3nnnn3Cc3ccccc3)cc2c1 (stereo unspecified),26.9,–,·,–,+,+,
Cc1ccc2nc(-c3ccc(-c4cccc(Cl)c4)cc3)c(NCc3ccccc3)n2c1,29.1,–,–,36.2,–,–,GDH-TPI dose=1.55
C=CCN(CC=C)Cc1c(O)ccc2c(=O)c(-c3ccccc3)coc12,52.6,–,–,–,33.5,26.7,
Nn1cnc2c(c1=O)C1(CCCCC1)Cc1ccccc1-2,–,–,·,–,·,·,
CCC(=O)N1C[C@@H](C)[C@@H](OC)CN(C)C(=O)c2ccc(NC(=O)C3CCOCC3)cc2OC[C@H]1C,·,·,–,·,·,·,
CCN(CC)C(=O)[C@H]1C[C@H](CC(=O)NC(C)(C)C)C(=O)N2CCc3c([nH]c4cc(-c5ccco5)ccc34)[C@]12C,37.8,–,–,–,+,139.6,
Cc1ccc(-c2nc(C#N)c(NCCc3ccccn3)o2)cc1,–,–,–,–,·,·,
CC1CN(Cc2c(O)ccc3c(=O)c(-c4ccccc4)coc23)CC(C)O1 (stereo unspecified),89.9,–,–,–,–,–,
Cn1c(-c2ccc(C#N)cc2)c(C#Cc2ccccc2)c2ccccc21,93,–,–,–,50,34,
Cc1cc(OCC(=O)NC(Cc2ccc(Cl)cc2)C(=O)O)c2c(C)c(C)c(=O)oc2c1 (stereo unspecified),60.0,–,–,–,185.7,143.4,
COC(=O)C1=CN(C2CC2)C=C(C(=O)OC)C1c1ccc(C(F)(F)F)cc1,–,–,·,–,·,·,
O=C(O)c1sc2cc(C(F)(F)F)cnc2c1-c1cccs1,30,–,·,–,+,+,
Cc1cc[n+](-c2[nH]c(=O)sc2/C=N/N=C(\[O-])c2ccccc2)cc1,–,–,–,–,·,·,
Cn1c(-c2ccccc2)c(C(=O)CC#N)c2ccccc21,–,–,·,–,·,·,
CCOC(=O)c1c(NC(=O)COC(=O)c2nccnc2N)sc(C(=O)N(C)C)c1C,48,–,–,–,+,+,
COCCOC(=O)N1C(=O)[C@@]2(c3ccccc31)[C@H](c1ccccc1OCCO)N1[C@H](c3ccccc3)[C@H](c3ccccc3)OC(=O)[C@H]1[C@@H]2C(=O)N1CCN(c2ncccn2)CC1,·,·,–,·,·,·,
Cc1ccc(NS(=O)(=O)c2ccc(NC(=O)C(C)Sc3ccc(Cl)cc3)cc2)c(C)c1 (stereo unspecified),81.5,–,·,–,–,–,
